An excerpt weighted towards active compounds, which were near 7.9% of everything screened.
Lassa entry inh = qHTS for Inhibitors of binding or entry into cells for Lassa Virus; Lassa virus pseudotype entry inhibition, cell reporter; 300,000 compounds, 1.2% hits; AID 540256, 2011; Potency, µM (series often up to 37.9 µM), for the others: top-dose activity change, negative = inhibition, actives largely listed as inhibitors; calls by dose curve; tested in HEK293 cells; note: potency is the fitted concentration of half-maximal effect; nearly all actives have a fitted effect of over 50% in size
Marburg entry inh = qHTS for inhibitors of binding or entry into cells for Marburg Virus. Potency, µM (titrated, usually from 37.8 µM), inactives show at the top dose activity change, negative = inhibition, most hits filed as inhibitors. 300,000 compounds, 1.8% hits. Marburg virus pseudotyped entry inhibition, cell reporter; calls by dose curve; tested in HEK293 cells; note: potency is the fitted concentration of half-maximal effect
HCMV antiviral = qHTS Assay for inhibitors of the human cytomegalovirus (HCMV) | 410,000 compounds, 4.5% hits | HFF cells, HCMV-luciferase reporter, 72 h; active compounds read low | activity change, negative = inhibition, % at 57.5 µM; in the data active = activity change below about -60%; inconclusive = no clear call, values can overlap the other calls; inactive = above about -39%
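Two compound doses tested in HFFs infected with HCMV-luciferase, MOI 1 PFU/cell, 72 h at 37C. Lysate luminescence read with OneGlo; data normalized against buffer-only and 10uM Salinomycin inhibitor controls.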
FMDV antiviral = High Throughput Screening for Foot and Mouth Disease Virus Antivirals | FMDV antiviral cell-based qHTS | Potency, µM (series often up to 57.9 µM), without a hit: at the highest dose activity change, negative = inhibition, actives largely listed as inhibitors | 410,000 compounds, 1.2% hits; calls by dose curve; tested in HEK293T cells; note: read-out not given here; potency is the fitted concentration of half-maximal effect; nearly all actives have a fitted effect of over 45% in size
HCV inh = qHTS Assay for Inhibitors of Hepatitis C Virus (HCV); 340,000 compounds, 3.4% hits; Potency, µM (doses to about 41.8 µM), inactives show top-dose activity change, negative = inhibition, hits mostly inhibitors; AID 651820, 2012; Huh7.5.1 HCVcc-Cre infection, luciferase reporter, 44 h; active = well fitted inhibition curve with a large enough effect; inconclusive = small, poorly fitted or top-dose-only effect, or another doubt; inactive = no such curve, though single readings can be large or run the other way; note: potency is the fitted concentration of half-maximal effect
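Luciferase read-out (15 sec integration) after a 15 min room-temperature substrate step quantifies HCVcc-Cre infection. Cells, 1,000 per well, had compound added 4 h post-plating, then virus at ~0.5 moi, and were cultured 44 h.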
* hit, by the source's call; u = inconclusive; x = not tested or not shown; [ ] = remark or other dose. % is set by controls: 0 for no effect and ±100 for the full control effect.

SMILES | Lassa entry inh | Marburg entry inh | HCMV antiviral | FMDV antiviral | HCV inh
c1cc2c(cc1C1=NNC(=NC3CC3)SC1)OCCO2 | 0.29µM* | 0.33µM* | -90* | u | -16%
O=C(NCCSc1ccccc1)c1ccc(Br)cc1 | 13µM* | u | 5 | -11% | -13%
CC1(c2ccc3ccccc3c2)NC(=O)N(CC(=O)N2CCN(Cc3ccc(C#N)cc3)CC2)C1=O (centres undefined) | u | 0.56µM* | x | u | 1.3µM*
Cn1c(=O)c2[nH]c(CCCC(=O)O)nc2n(Cc2ccccc2)c1=S | x | x | -5 | -6% | x
Cc1ccc(N/C(N)=N/c2nc(CSc3ccccn3)cc(=O)[nH]2)c(C)c1 | u | -25%[46.1 µM] | -69* | u | u
CCCCn1c(N)c(N(CCOC)C(=O)C2CCN(S(=O)(=O)c3ccc(Cl)cc3)CC2)c(=O)[nH]c1=O | u | u | -70* | -19% | 11%
Cc1c(C(=O)Nc2ccncc2)sc2nc(-c3ccc(F)cc3)cn12 | x | x | u | -7% | 10µM*
COc1ccc(CN2C[C@@H](CO)O[C@@H](n3cnc4c(NCc5ccc(F)cc5)ncnc43)C2)cc1 | x | x | 67 | -21% | x
Cc1nc(N2CCC(C)CC2)c2c(C)c(C(=O)Nc3ccc(C(F)(F)F)cc3)sc2n1 | u | u | -12 | u | 11µM*
O=C(O)[C@H](Cc1ccccc1)NC(=O)N1CCN(c2cccc(C(F)(F)F)c2)CC1 | x | x | 34 | -5% | 27%
O=C(NCc1ccccc1)c1ccc2c(c1)sc1nc(-c3ccc(F)cc3)cn12 | 8%[46.1 µM] | x | x | -1% | x
OC(CC#CCN1CCCC1)(c1ccccc1)c1ccccc1 | -28% | 10µM* | 14 | -10% | 6%
COc1ccc(-n2c(NCCN(C)C)nc3sc4c(c3c2=O)CCCCC4)cc1 | -19% | 23µM* | -107* | -29% | u
O=C(CCC(=O)OCC(=O)c1ccc(Cl)cc1)NC1CCCCC1 | 1% | -1% | -105* | 10% | 4%
O=C(NC1CCCCC1)N1CC(=O)N2[C@H](CO)[C@@H](c3ccc(Br)cc3)[C@@H]2C1 | x | x | -18 | x | x
CN(C)CCNS(=O)(=O)c1ccc(N2CCc3ccccc32)c([N+](=O)[O-])c1 | -4%[46.1 µM] | u | -13 | -12% | 10µM*
O=C(CCl)NCCN1C(=O)S/C(=C\c2cccnc2)C1=O | u | u | -77* | -27% | -14%
O=C(CNC(=S)N(Cc1ccccc1)Cc1cccnc1)NC1CCCC1 | 13% | 1% | -35 | 2% | 20%
Oc1ccc(Nc2nc(NCC3CCCO3)c3ccccc3n2)cc1 (centres undefined) | u | u | 13 | -14% | -22%
Cc1ccc(C2=N/C(=C\c3cccs3)C(=O)N2Nc2ccccc2)cc1 | -22% | u | -12 | -21% | u
COC(=O)C1=C(c2ccc(OCc3ccccc3)cc2)C[C@@H]2CC[C@H]1N2C(=O)NCc1ccc(C(C)(C)C)cc1 | x | x | -7 | -23% | x
O=C(CSc1nnc2c(n1)[nH]c1ccc(F)cc12)NCc1ccc(F)cc1 | x | 3%[46.1 µM] | -34 | -9% | 22%
CCN(CC)S(=O)(=O)c1cc(NC(=O)C(C)N2CC=C(c3ccccc3)CC2)ccc1C (centres undefined) | 16µM* | u | -30 | u | 11µM*
Cc1cccc(NS(=O)(=O)c2cccc(C(=O)NCCCN3CCOCC3)c2)c1 | 3% | 4%[46.1 µM] | 12 | 6% | 1%
C[C@@H]1C=CC(=O)O[C@@H]1c1ccc(Cl)cc1 | x | x | -92* | 28µM* | -17%
